From PubChem BioAssay AID2314 (National Center for Advancing Translational Sciences (NCATS), 2010)
The campaign covered roughly 300,000 compounds. About 37,000 (12%) were called active. Rule as the data show it: active = max response mostly above about 13% (no sharp cut-off); inactive = mostly below about 14%. The full list was thinned out, with actives kept by preference.

assay: Cycloheximide Counterscreen for Small Molecule Inhibitors of Shiga Toxin; conditions: cell reporter, cycloheximide protein synthesis inhibition counterscreen; hits give high values; also: read at 38.3 µM for the half of the compounds with a filed dose; 0% is about no effect

Row | Structure (SMILES) | max response
1 | O=C(O)C1CC=CCC1C(=O)Nc1ccccc1C(=O)N1CCN(c2ccccc2)CC1 (configuration not stated) | -3.82% (inactive)
2 | Cc1nn(-c2ccc([N+](=O)[O-])cc2)c(N)c1-c1ccccc1 | 38.2% (active)
3 | CC(=O)NC(=S)Nc1ccc(NC(=O)c2cccnc2)cc1 | 1.22% (inactive)
4 | CCN(c1ccccc1)S(=O)(=O)c1cc2c(cc1C)n(C)c(=O)c(=O)n2C | 1.1% (inactive)
5 | Cc1cccc(-c2nc3c(c(SCC(=O)N4CCOCC4)n2)CCCC3)c1 | -3.15% (inactive)
6 | CC(C)Sc1nnc([C@H](Cc2ccccc2)NC(=O)OC(C)(C)C)o1 | -2% (inactive)
7 | N/C(=N\OC(=O)COc1ccc([N+](=O)[O-])cc1)c1ccc(Br)cc1 | 6.76% (inactive)
8 | C=CCNc1nc(Nc2ccc(Cl)cc2)nc(OC)n1 | 35.6% (active)
9 | Cc1ccnc(NC(=O)CCCOc2ccccc2)c1 | 9.11% (inactive)
10 | CCOc1c(Cl)cc(/C=N/O)cc1OC | 5.27% (inactive)
11 | CCOC(=O)NN1C(=O)c2ccccc2NC1c1cccc(O)c1 (configuration not stated) | 7.43% (inactive)
12 | S=c1[nH]nc(NCCc2ccccc2)s1 | -2.47% (inactive)
13 | Cc1ccccc1N/N=C/c1ccc(N2CCOCC2)cc1 | 21.1% (active)
14 | COc1cc(C(=O)NN(CCC#N)C2=NS(=O)(=O)c3ccccc32)cc(OC)c1OC | -4.44% (inactive)
15 | COc1ccc(Br)cc1CN(C)CC(=O)Nc1cc([N+](=O)[O-])ccc1OC | -1.88% (inactive)
16 | CCC(C(=O)NC1CCCC1)N(C(=O)Cn1nnc(-c2ccc(C)o2)n1)c1ccc(OC)c(OC)c1 (configuration not stated) | -5.67% (inactive)
17 | CCc1cc(CNC(=O)CC2C(=O)NCCN2Cc2ccccc2C(F)(F)F)on1 (configuration not stated) | -1.48% (inactive)
18 | CCc1ccc(NC(=O)C(=O)NNC(=O)c2cccs2)cc1 | 27.8% (active)
19 | COc1ccccc1CNS(=O)(=O)c1ccc(C)cc1 | 7.14% (inactive)
20 | CCCn1c(C(C)Nc2nc(-c3ccc(C)cc3)cs2)nc2cc(Cl)c(N3CCCCC3)cc21 (configuration not stated) | -2.37% (inactive)
21 | O=C1c2ccccc2-c2ncnc3c(N4CCOCC4)cc(N4CCOCC4)c1c23 | -4.86% (inactive)

Row | Structure (SMILES) | max response
22 | COc1cc(Cl)ccc1OCc1cc(C(=O)N2CC[C@@H]3CCCC[C@H]3C2)no1 | 38.6% (active)
23 | Cc1ccc2c(c1)N(CC(=O)N(Cc1ccccn1)Cc1ccco1)C(=O)C(C(C)C)O2 (configuration not stated) | 8.51% (inactive)
24 | CCOc1ccc(NC(=O)NNC(=O)c2ccc(Cl)cc2Cl)cc1 | -2.33% (inactive)
25 | Cc1cc(C)n(C(=O)c2ccc(S(=O)(=O)N3CCCC3)cc2)n1 | -2.32% (inactive)
26 | COc1ccc(S(=O)(=O)N2CCC(C(=O)NCc3ccco3)CC2)cc1C | -1.76% (inactive)
27 | CCOC(=O)c1cn(Cc2cccc(C)c2)nn1 | -0.759% (inactive)
28 | COC(=O)c1ccc(NC(=O)c2cc3c(CO)cnc(C)c3oc2=Nc2cccc(C(N)=O)c2)cc1 | -3.69% (inactive)
29 | Cn1c(Nc2ccccc2)cc(=O)n(C)c1=O | -4.74% (inactive)
30 | O=C(c1ccc2c(c1)OCO2)N1CCNc2ccccc2C1 | 3.63% (inactive)
31 | O=C(O)C1CCCN1S(=O)(=O)c1ccc(Br)cc1 (configuration not stated) | -3.32% (inactive)
32 | O=C(CN1C(=O)/C(=C/c2ccccc2F)Sc2ccccc21)NCc1cccnc1 | 8.85% (inactive)
33 | Cc1ccccc1N(C(=O)CNC(=O)c1cccs1)C(C(=O)NC1CCCC1)c1ccncc1 (configuration not stated) | -8.35% (inactive)
34 | Cc1cc(Cl)c2oc(C(=O)N(C)C(C)c3ccccn3)c(C)c2c1 (configuration not stated) | 28.7% (active)
35 | COc1cc(C)cc(CN2CCC(Cc3ccccc3)CC2)c1O | -8.91% (inactive)
36 | COc1cc(OC)cc(C(=O)OCC(=O)Nc2ccc(F)cc2F)c1 | 1.53% (inactive)
37 | CCOc1cc(CNn2c(C)nnc2SCC(=O)NC(C)(C)C)ccc1OCC(=O)NC(C)(C)C | -1.88% (inactive)
38 | COc1cc(/C=N/Nc2nn3cnnc3c3ccccc23)cc(OC)c1OC | 17.3% (inactive)
39 | O=C(/C=C/c1ccco1)NC(=S)N1CCCCC1 | 25.7% (active)
40 | Brc1ccc(C2CC(c3ccccc3)=Nc3ccccc3N2)cc1 (configuration not stated) | 43.8% (active)
41 | COc1ccc(C)cc1Nc1nc(C)nc2c1oc1ccccc12 | -2.13% (inactive)
42 | CC(=O)Nc1cccc(C(=O)Nc2nc(C)cs2)c1 | 27.2% (active)

Row | Structure (SMILES) | max response
43 | Cc1ccc(NC(=O)/C(=C/c2ccc([N+](=O)[O-])cc2)NC(=O)c2ccccc2)cc1 | -3.41% (inactive)
44 | COc1cc(Cl)c(C)cc1NC(=O)CN1CCCCCC1 | 0.423% (inactive)
45 | Cc1cccc(-c2c(NC(=O)c3ccco3)oc3ccc(Cl)cc3c2=O)c1 | -1.7% (inactive)
46 | Nc1nnc(SCn2nnc3ccccc3c2=O)s1 | 13.9% (inactive)
47 | O=C(Nc1nnc(CCOCCOCCc2nnc(NC(=O)c3ccco3)s2)s1)c1ccco1 | -1.29% (inactive)
48 | OCCC1CN(Cc2ccc(Oc3ncccn3)cc2)CCN1CCc1ccccc1 (configuration not stated) | 14.5% (active)
49 | COc1ccc(CNC(=O)C(=O)NCC2OCCN2C(=O)c2ccc(OC)cc2)cc1 (configuration not stated) | -1.12% (inactive)
50 | O=C(Nc1sc2c(c1C(=O)O)CCC2)c1ccccc1F | -2.19% (inactive)
51 | Cc1cccc(N2C(=O)c3cccnc3C2=O)c1 | 7.77% (inactive)
52 | CCOC(=O)CNC(=O)/C=C/c1c(Cl)cccc1Cl | -3.14% (inactive)
53 | O=C(N/N=C1\CCSC1)c1cc(Cl)ccc1O | 18.7% (active)
54 | O=[N+]([O-])c1ccccc1Nc1ccc(O)cc1 | -1.56% (inactive)
55 | CCCn1c(C)cc(/C=C(\C#N)C(=O)OCC(=O)Nc2cc(OC)c(OC)c(OC)c2)c1C | 31.9% (active)
56 | COc1ccc(-n2nnnc2SCC(=O)NCc2cccs2)cc1 | -3.1% (inactive)
57 | O=C(NCCCCc1ccccc1)C1CC(c2ccc([N+](=O)[O-])cc2)=NO1 (configuration not stated) | 1.79% (inactive)
58 | Cc1ccc(NC(=O)c2sc3nc(N)c(C#N)cc3c2N)cc1 | 41% (active)
59 | O=C(CCC1CCCN(C(=O)Cc2ccc(F)cc2)C1)N1CCN(c2ccccn2)CC1 (configuration not stated) | -1.12% (inactive)
60 | Cc1ccc(C(C)(C)C)c(OCCCCN2CCCC2)c1 | -1.44% (inactive)
61 | C=CCN(N=Nc1cccc([N+](=O)[O-])c1)c1cccc([N+](=O)[O-])c1 | -2.01% (inactive)
62 | Cc1cc(C)c(C#N)c(SCc2ccc3c(c2)OCO3)n1 | -2.14% (inactive)
